# Results filed as inconclusive are left out. Entries that show only a call come without a potency. A number with no mark means an inactive call. Calls of active or inactive are those of the source. Calls follow the shape of the dose curve; as a rule, active = well fitted activation curve with a large enough effect in the repeat runs; inconclusive = weak or mixed curves; inactive = flat fitted curve, though single readings scatter.
# Experiment: A CellTox Green Cytotoxicity Assay to monitor cytotoxicity in HepG2 cells - 16 hour (AID 1224876); also: nearly all actives have a fitted effect of over 45% in size
# Details: CellTox Green fluorescence; series mostly up to 76.8 µM
# Method in brief: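 HepG2 cells, 600/well, preincubated 5 h with CellTox Green dye, then exposed to Tox21 compounds in DMSO at 37 C for up to 40 h. Dead-cell DNA fluorescence read at the indicated time point.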
# Potency is read from the fitted curve at half-maximal effect.
SMILES,Potency,cytotoxicity increase
C#CCOC(C(=O)OCCN(C)C)(c1ccccc1)c1ccccc1,inactive,–
Brc1ccccc1,inactive,–
C[C@]12CC[C@H]3[C@@H](CCC4=CC(=O)CC[C@@H]43)[C@@H]1CC[C@@H]2OC(=O)CCC1CCCCC1,inactive,–
Cn1sc(Cl)cc1=O,inactive,–
CC(C)O.CC(C)O.OCCN(CCO)CCO.OCCN(CCO)CCO.[Ti],inactive,–
c1ccoc1,inactive,–
O=C1c2ccccc2C(=O)C1C(=O)C(c1ccccc1)c1ccccc1,inactive,–
NCC(CC(=O)O)c1ccc(Cl)cc1 (stereo not given),–,-3.17% [at 0.29 µM]
CCOS(C)(=O)=O,inactive,–
O=C(NCc1cccnc1)Nc1ccc([N+](=O)[O-])cc1,inactive,–
Cc1ccccc1CCl,inactive,–
ClCCCCBr,inactive,–
COP(=S)(OC)Oc1cc(Cl)c(I)cc1Cl,inactive,–
Nc1ccc([N+](=O)[O-])cc1[N+](=O)[O-],inactive,–
CN1C(=O)NC(=O)C(C)(C2=CCCCC2)C1=O (stereo not given),inactive,–
O=C(CBr)Nc1ccc(Cl)cc1C(=O)c1ccccc1F,inactive,–
C=CC(=O)OCC(C)O (stereo not given),inactive,–
CC1C(=O)C[C@]2(C(C)C)C[C@H]12 (stereo not given in full),inactive,–

SMILES,Potency,cytotoxicity increase
C=CCC1([C@H](C)CCC)C(=O)NC(=O)NC1=O,inactive,–
COc1cc(Cl)c(OC)cc1Cl,inactive,–
CCCCCCCCCCOC(=O)c1ccccc1C(=O)OCCCCCCCCCC,inactive,–
CCCN(CCC)c1c([N+](=O)[O-])cc(S(C)(=O)=O)cc1[N+](=O)[O-],inactive,–
CCc1ccc(C(=O)NN(C(=O)c2cc(C)cc(C)c2)C(C)(C)C)cc1,inactive,–
Clc1cc(Cl)c(Cl)c(Cl)c1,inactive,–
CC(C)(OO)c1ccccc1,inactive,–
Nc1ccc(N=Nc2ccc(-c3ccc(N=Nc4c(S(=O)(=O)O)cc5cc(S(=O)(=O)O)c(N=Nc6ccccc6)c(O)c5c4N)cc3)cc2)c(N)c1,inactive,–
N#Cc1ccc(Cl)cc1,inactive,–
CC(=O)C(C)(C)C,inactive,–
C[N+](C)(C)CCCl,inactive,–
CN1C[C@H](CNC(=O)OCc2ccccc2)C[C@@H]2c3cccc4c3c(cn4C)C[C@H]21,23.9 µM (active),–
CCOP(=S)(OCC)SCSCC,inactive,–
O=C(O)COc1ccc(Cl)cc1,inactive,–
ClCc1cccc(Cl)c1,inactive,–
COCC(C)N(C(=O)CCl)c1c(C)csc1C (stereo not given),inactive,–
COC1=CC(=O)O[C@@H](CCc2ccccc2)C1,inactive,–
